Source: PubChem BioAssay
Activity calls are given as the source filed them.

Assays:
[1] = test system: PRMT1 (protein arginine N-methyltransferase 1); test: PRMT1 binders on small-molecule microarrays, primary screen, biochemical, small-molecule microarray, 635 nm fluorescence (AID 1088); conditions: small-molecule microarray binding, higher = more signal;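 note: binding of Prmt1 protein to compounds spotted on small-molecule microarray slides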
[2] = yeast growth modulation, basal conditions, primary screen, YJM789 clinical isolate, OD600, 24 h (AID 1089);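 note: growth of clinical yeast isolate S. cerevisiae YJM 789 seeded 1000 cells per well; test concentration not given here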; conditions: S. cerevisiae YJM789 growth, higher = more signal, called active from +8 up or from −8 down
[3] = fission yeast growth modulation, primary screen, strain 972, OD600, 24 h, no modulator (AID 1090);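 note: basal condition with compound alone and no growth modifier present; test concentration not given here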; conditions: S. pombe 972 growth, higher = more signal, called active from +8 up or from −8 down
[4] = S. cerevisiae growth modulation with rapamycin, primary screen, strain BY4716, OD600, 96 h (AID 1091); conditions: higher = more signal, called active from +8 up or from −8 down; note: test concentration not given here
[5] = biological target: Torsin-1A-interacting protein 2 (Homo sapiens) (UniProt Q8NFQ8); test: LULL1 binders on small-molecule microarray, primary screen, cell lysate, human LULL1 lysate, 635/667 nm fluorescence (AID 1092); conditions: hLULL1 lysate binding, 635 nm fluorescence, higher = more signal;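 note: probe is lysate of COS7 cells overexpressing human LULL1; score merges per-feature 667 nm fluorescence with signal-to-noise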
[6] = E. coli growth modulation, two-sided OD650, primary screen, E. coli filamentation project, strain DRC41, 24 h (AID 1093); conditions: OD650, 24 h, higher = more signal, called active from +8 up or from −8 down;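 note: MC1000 strain lacking acrAB efflux and sulA so SOS filamentation is blocked; test concentration not given here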
[7] = small-molecule microarray binders of probe aLefty2, primary screen, biochemical, biotinylated probe, 635/667 nm fluorescence (AID 1094); conditions: higher = more signal;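 note: score merges spot fluorescence near 667 nm with spot signal-to-noise ratio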
[8] = test system: Noggin (protein binding on small-molecule microarray); test: Noggin binders on small-molecule microarray, primary screen, biochemical, 635/667 nm fluorescence (AID 1095); conditions: 635 nm fluorescence, higher = more signal;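 note: score merges 667 nm feature fluorescence with signal to noise over triplicate slides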
[9] = biological target: Neurogenic locus notch homolog protein 3 (Homo sapiens) (UniProt Q9UM47); test: NOTCH3 binders on small-molecule microarray, primary screen, biochemical, 635/667 nm fluorescence (AID 1096); conditions: NOTCH3 binding, 635 nm fluorescence, higher = more signal
[10] = small-molecule microarray binders of probe aEGFR, primary screen, biochemical, biotinylated probe, 635/667 nm fluorescence (AID 1097); conditions: higher = more signal;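 note: probe is a biotinylated anti-EGFR antibody binding compounds printed on slides; score combines fluorescence near 667 nm and signal to noise of each spot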
[11] = test system: Plasmodium falciparum Sir2 (PF13_0152, Sir2A); test: pfSir2 binders on small-molecule microarrays, primary screen, biochemical, small-molecule microarray, 635 nm fluorescence (AID 1098); conditions: small-molecule microarray binding, fluorescence 635 nm; higher = more signal;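 note: score merges spot fluorescence intensity with its signal-to-noise ratio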
[12] = small-molecule microarray binders of probe aDKK1, primary screen, biochemical, biotinylated probe, 635/667 nm fluorescence (AID 1099); conditions: higher = more signal;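 note: score merges 667nm spot fluorescence with signal to noise across triplicate slides; reference of the scale not given here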
[13] = small-molecule microarray binders of probe aCHRDL2, primary screen, biochemical, biotinylated probe, 635/667 nm fluorescence (AID 1100); conditions: higher = more signal
[14] = splicing luciferase reporter signal modulators, primary screen, spliceosome inhibition project, cell-based, HEK293, splice +/- reporter (AID 1101); conditions: luminescence, 24 h, higher = more signal, called active from +8 up or from −8 down;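 note: HEK293 cells carrying a splicing-competent luciferase reporter gene; test concentration not given here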
[15] = biological target: Fibroblast growth factor 10 (Homo sapiens) (UniProt O15520); test: FGF10 binders on small-molecule microarrays, primary screen, biochemical, small-molecule microarray, 635 nm fluorescence (AID 1102); conditions: FGF10 binding, fluorescence 635 nm, higher = more signal
[16] = test system: glycogen synthase kinase-3 (GSK3A per assay name; protocol says GSK3B); test: GSK3 binders on small-molecule microarrays, primary screen, biochemical, small-molecule microarray, 635 nm fluorescence, GSK3A (AID 1103); conditions: small-molecule microarray binding, fluorescence 635 nm; higher = more signal; note: the record names both GSK3A and GSK3B
[17] = biological target: Epidermal growth factor receptor (Homo sapiens) (UniProt P00533); test: EGFR binders on small-molecule microarrays, primary screen, biochemical, small-molecule microarray, 635 nm fluorescence (AID 1104); conditions: EGFR binding, higher = more signal;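 note: score merges 667 nm emission intensity with spot signal to noise over triplicate slides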
[18] = biological target: Follistatin-related protein 3 (Homo sapiens) (UniProt O95633); test: FSTL3 binders on small-molecule microarrays, primary screen, biochemical, small-molecule microarray, 635 nm fluorescence (AID 1105); conditions: FSTL3 binding, higher = more signal;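 note: score merges emission near 667 nm and signal to noise per printed spot across three slides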
[19] = biological target: Dickkopf-related protein 1 (Homo sapiens) (UniProt O94907); test: DKK1 binders on small-molecule microarrays, primary screen, biochemical, small-molecule microarray, 635 nm fluorescence scan (AID 1106); conditions: DKK1 binding, higher = more signal;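 note: score merges emission near 667 nm with signal to noise over three replicate slides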
[20] = test system: Inhibin beta A chain (activin A); test: INHBA (activin A) binders on microarrays, primary screen, biochemical, small-molecule microarray, 635 nm fluorescence scan (AID 1107); conditions: small-molecule microarray binding, higher = more signal;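 note: mouse activin A protein probed at 4.33 µg/mL on printed slides; score merges bound-protein fluorescence near 667 nm with spot signal-to-noise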

Torsin-1A-interacting protein 2 (Homo sapiens), sequence (Q8NFQ8 whole entry, looked up): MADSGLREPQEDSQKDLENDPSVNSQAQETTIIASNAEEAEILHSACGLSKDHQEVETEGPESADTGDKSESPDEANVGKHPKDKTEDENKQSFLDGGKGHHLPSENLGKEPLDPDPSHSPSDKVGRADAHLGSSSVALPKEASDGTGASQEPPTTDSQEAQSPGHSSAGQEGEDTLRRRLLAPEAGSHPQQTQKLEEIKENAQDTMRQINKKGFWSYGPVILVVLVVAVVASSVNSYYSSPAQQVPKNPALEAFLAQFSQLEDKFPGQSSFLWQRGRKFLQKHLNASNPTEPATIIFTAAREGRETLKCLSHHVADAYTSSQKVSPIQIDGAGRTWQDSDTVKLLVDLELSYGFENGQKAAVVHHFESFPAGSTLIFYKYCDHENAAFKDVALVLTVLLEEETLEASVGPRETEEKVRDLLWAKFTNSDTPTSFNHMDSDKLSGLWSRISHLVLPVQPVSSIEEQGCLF
Epidermal growth factor receptor (Homo sapiens), sequence (P00533 whole entry, looked up): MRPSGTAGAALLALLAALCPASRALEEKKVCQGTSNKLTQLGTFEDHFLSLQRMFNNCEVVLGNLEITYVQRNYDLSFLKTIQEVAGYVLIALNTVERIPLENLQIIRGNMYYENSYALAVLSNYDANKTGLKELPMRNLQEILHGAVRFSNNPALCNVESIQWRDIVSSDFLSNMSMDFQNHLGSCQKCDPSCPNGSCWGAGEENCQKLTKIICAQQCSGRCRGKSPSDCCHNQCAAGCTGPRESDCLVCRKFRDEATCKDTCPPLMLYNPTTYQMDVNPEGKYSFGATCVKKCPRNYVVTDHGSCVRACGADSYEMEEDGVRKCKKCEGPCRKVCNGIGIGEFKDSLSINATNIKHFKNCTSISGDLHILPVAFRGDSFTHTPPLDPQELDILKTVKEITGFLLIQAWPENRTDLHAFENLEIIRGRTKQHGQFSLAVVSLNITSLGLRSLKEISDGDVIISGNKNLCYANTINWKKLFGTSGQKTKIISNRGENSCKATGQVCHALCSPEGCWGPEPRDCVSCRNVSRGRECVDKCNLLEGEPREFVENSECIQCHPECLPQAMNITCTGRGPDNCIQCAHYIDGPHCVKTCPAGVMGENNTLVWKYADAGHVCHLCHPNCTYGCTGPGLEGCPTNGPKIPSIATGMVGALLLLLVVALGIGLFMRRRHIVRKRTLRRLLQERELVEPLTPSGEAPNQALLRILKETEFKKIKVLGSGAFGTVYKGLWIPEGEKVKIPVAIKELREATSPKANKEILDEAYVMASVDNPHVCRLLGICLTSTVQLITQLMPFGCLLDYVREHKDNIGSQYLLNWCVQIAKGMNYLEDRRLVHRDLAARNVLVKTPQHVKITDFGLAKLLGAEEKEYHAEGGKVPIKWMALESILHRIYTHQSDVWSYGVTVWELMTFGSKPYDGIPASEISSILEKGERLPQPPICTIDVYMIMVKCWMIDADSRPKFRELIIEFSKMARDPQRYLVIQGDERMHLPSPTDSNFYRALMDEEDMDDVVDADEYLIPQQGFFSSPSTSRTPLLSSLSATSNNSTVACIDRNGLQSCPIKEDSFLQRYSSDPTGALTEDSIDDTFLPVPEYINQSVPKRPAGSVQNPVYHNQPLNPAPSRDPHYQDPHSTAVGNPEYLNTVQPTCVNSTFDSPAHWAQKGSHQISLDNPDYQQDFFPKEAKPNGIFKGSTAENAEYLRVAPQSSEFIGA
Follistatin-related protein 3 (Homo sapiens), sequence (O95633 whole entry, looked up): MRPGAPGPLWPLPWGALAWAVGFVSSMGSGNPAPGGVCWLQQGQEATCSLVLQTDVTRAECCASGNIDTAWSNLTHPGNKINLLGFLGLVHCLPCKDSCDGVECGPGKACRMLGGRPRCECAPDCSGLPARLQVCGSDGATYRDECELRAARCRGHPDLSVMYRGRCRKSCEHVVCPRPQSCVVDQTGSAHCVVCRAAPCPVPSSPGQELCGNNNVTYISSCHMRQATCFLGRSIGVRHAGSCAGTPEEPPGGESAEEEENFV
Dickkopf-related protein 1 (Homo sapiens), sequence (O94907 whole entry, looked up): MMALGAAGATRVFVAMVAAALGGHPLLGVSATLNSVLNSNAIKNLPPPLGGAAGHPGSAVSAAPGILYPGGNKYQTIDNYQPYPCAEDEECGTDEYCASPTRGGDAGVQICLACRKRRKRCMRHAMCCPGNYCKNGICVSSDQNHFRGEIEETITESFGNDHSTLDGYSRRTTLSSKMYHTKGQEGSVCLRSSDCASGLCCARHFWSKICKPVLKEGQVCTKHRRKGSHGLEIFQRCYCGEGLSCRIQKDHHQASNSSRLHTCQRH
Neurogenic locus notch homolog protein 3 (Homo sapiens), sequence (Q9UM47 whole entry, looked up): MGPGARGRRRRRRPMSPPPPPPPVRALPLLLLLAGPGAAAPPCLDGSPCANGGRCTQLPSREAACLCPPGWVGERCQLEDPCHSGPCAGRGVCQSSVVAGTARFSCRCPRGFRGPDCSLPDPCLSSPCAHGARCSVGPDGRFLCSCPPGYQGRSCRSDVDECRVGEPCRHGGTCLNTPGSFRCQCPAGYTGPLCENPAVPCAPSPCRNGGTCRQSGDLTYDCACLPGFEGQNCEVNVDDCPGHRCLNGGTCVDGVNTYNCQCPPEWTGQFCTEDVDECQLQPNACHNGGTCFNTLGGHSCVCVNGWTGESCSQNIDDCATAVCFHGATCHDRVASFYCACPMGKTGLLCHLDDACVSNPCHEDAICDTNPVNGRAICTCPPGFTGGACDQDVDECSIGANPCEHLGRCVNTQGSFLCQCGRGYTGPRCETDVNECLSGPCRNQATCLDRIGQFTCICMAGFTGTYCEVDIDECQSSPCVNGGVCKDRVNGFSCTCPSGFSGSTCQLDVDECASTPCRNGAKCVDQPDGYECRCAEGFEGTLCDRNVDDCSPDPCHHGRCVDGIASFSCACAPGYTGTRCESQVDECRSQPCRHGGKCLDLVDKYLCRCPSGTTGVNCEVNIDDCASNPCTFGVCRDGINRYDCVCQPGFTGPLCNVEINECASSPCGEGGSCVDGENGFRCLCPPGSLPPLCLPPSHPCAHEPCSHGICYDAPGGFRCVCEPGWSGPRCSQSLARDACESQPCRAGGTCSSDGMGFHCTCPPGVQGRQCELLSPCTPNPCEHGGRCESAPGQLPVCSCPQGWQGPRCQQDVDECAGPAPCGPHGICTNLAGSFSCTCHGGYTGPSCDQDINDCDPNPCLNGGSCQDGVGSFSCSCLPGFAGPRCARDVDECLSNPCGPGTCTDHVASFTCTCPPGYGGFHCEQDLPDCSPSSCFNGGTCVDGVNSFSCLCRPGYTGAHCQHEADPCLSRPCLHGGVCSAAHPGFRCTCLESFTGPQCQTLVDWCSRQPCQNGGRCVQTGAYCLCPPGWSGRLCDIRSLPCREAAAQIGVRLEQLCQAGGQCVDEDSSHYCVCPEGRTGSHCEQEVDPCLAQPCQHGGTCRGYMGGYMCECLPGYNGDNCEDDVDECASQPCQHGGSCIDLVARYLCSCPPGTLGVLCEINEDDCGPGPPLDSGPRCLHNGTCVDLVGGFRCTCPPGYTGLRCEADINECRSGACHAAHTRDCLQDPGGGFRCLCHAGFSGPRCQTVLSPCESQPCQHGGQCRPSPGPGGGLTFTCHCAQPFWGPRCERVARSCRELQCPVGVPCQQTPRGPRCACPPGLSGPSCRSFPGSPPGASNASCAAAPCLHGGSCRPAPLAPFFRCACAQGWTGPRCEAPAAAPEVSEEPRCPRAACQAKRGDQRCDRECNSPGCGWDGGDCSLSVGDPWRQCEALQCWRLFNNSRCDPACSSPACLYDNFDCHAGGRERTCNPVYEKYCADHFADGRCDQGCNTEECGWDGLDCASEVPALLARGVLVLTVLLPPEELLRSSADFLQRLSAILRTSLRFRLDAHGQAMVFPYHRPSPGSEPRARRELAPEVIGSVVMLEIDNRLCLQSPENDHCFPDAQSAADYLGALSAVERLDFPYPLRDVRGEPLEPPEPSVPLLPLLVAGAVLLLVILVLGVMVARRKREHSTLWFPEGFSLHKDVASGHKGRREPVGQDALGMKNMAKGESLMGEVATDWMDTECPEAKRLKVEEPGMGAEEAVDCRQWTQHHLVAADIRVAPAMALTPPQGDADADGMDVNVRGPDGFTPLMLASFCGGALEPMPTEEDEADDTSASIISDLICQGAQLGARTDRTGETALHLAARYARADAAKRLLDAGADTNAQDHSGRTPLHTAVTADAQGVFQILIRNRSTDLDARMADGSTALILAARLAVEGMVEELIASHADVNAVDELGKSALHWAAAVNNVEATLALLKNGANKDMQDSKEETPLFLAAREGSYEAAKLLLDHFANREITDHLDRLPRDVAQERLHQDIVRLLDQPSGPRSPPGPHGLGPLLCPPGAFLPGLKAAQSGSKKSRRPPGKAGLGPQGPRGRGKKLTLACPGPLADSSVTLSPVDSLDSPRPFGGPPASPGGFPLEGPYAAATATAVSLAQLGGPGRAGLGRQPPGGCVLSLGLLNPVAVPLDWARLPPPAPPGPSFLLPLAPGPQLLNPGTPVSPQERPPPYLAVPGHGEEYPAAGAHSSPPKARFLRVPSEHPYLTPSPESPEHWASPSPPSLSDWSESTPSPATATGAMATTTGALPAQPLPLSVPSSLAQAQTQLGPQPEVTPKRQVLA
Fibroblast growth factor 10 (Homo sapiens), sequence (O15520 whole entry, looked up): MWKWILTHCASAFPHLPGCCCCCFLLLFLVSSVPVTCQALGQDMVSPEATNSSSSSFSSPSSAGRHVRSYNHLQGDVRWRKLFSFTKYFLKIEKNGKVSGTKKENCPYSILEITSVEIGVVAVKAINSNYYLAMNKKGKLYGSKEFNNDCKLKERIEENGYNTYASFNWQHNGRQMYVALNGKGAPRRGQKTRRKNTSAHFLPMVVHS

Compound | composite z-score [1] | z-score [2] | z-score [3] | z-score [4] | composite z-score [5] | z-score [6] | composite z-score [7] | composite z-score [8] | composite z-score [9] | composite z-score [10] | composite z-score [11] | composite z-score [12] | composite z-score [13] | z-score [14] | composite z-score [15] | composite z-score [16] | composite z-score [17] | composite z-score [18] | composite z-score [19] | composite z-score [20]
CC(C)(C)N1C(=O)[C@H]2[C@H]3[C@H](O)[C@H](O)CC(=NOCc4ccccc4)[C@@H]3CC[C@H]2C1=O | 0.966 | -1.86 (inactive) | -0.752 (inactive) | -0.715 (inactive) | 1.16 | -0.207 (inactive) | -0.0574 | 0.524 | 0.63 | 0.328 | 0.616 | -0.192 | 0.24 | -1.07 (inactive) | 0.97 | 0.535 | 0.455 | 0.988 | 1.59 | 0.528
CO[C@@H]1COC(=O)CC=C[C@@H](C)[C@@H]2C=C[C@@H](O)[C@@H](COC(=O)CC=C[C@H]1C)O2 | 1.44 | -1.85 (inactive) | -0.862 (inactive) | -0.562 (inactive) | -0.284 | -0.552 (inactive) | -0.19 | 1.29 | 0.0667 | -0.0112 | 0.661 | -0.325 | -1.08 | -0.953 (inactive) | 0.954 | 0.524 | 0.935 | 1.48 | 0.804 | 1.12
CN(C)CCCNC(=O)[C@@H]1c2ccccc2C(=O)N(Cc2cc(F)cc(C(F)(F)F)c2)[C@H]1c1ccc(CO)cc1 | 1.56 | -0.414 (inactive) | -0.627 (inactive) | -0.917 (inactive) | 2.93 | -0.66 (inactive) | -0.166 | -0.0315 | -1.2 | -0.174 | 1.75 | -0.132 | 0.17 | -1 (inactive) | 0.159 | 0.922 | 0.368 | -1.1 | 0.0959 | -0.217
CCOC(=O)CCN1C(=O)[C@H]2[C@H]3[C@H](O)[C@H](O)CC(=NOC[C@@H](O)COCc4ccco4)[C@@H]3CC[C@H]2C1=O | 0.163 | 0.133 (inactive) | -0.226 (inactive) | -0.0839 (inactive) | 0.545 | 0.383 (inactive) | 0.0814 | -0.298 | -0.62 | -0.0764 | 0.0645 | 0.587 | 0.437 | 0.395 (inactive) | -0.133 | -0.412 | -0.0138 | -0.295 | -0.144 | 0.383
CC(C)=CCCC(C)=CCON=C1C[C@@H](O)[C@@H](O)[C@@H]2[C@@H]3C(=O)N(C[C@@H]4CCCO4)C(=O)[C@@H]3CC[C@@H]12 | 1.54 | -0.224 (inactive) | 0.574 (inactive) | -0.618 (inactive) | 2.34 | 0.325 (inactive) | -0.133 | 1.3 | 1.01 | -0.0556 | 0.998 | -0.364 | -0.753 | 0.363 (inactive) | 1.33 | 1.29 | 1.15 | 1.37 | 1.37 | 1.52
CCCNC(=O)[C@@H]1c2ccccc2C(=O)N(c2ccc(C)cn2)[C@H]1c1ccc(CO)cc1 | 0.129 | -1.03 (inactive) | -0.144 (inactive) | -0.926 (inactive) | 0.553 | -0.0365 (inactive) | -0.0769 | -1.08 | -0.798 | -0.299 | 1.78 | 0.662 | 0.733 | 1.12 (inactive) | -0.584 | -0.503 | -0.327 | -1.06 | -0.537 | 1.14
CO[C@@H]1COC(=O)CC=C[C@@H](C)[C@@H]2C=C[C@H](O)[C@@H](COC(=O)CCC[C@H]1C)O2 | 1.43 | -0.199 (inactive) | 0.498 (inactive) | -0.181 (inactive) | -1.78 | 0.206 (inactive) | -0.075 | 1.65 | -0.076 | -0.15 | 0.686 | -0.177 | -0.899 | -1.09 (inactive) | 0.375 | 0.329 | 1.21 | 1.11 | 1.25 | 1.45
COC(=O)[C@H]1COC(c2ccc(OCCCO)cc2)=N1 | -0.152 | -0.488 (inactive) | -0.888 (inactive) | -0.606 (inactive) | 3.59 | 0.332 (inactive) | 0.267 | -0.37 | -0.607 | -0.0947 | 1.16 | 0.378 | 1.07 | -0.19 (inactive) | -0.13 | -0.882 | -0.2 | -0.576 | -0.59 | 1.04
COC(=O)CC=C[C@@H](C)[C@@H](C=NO[C@@H](C)c1cc(-c2c(C)cc(C)cc2C)no1)OC | -1.43 | -0.0365 (inactive) | -0.875 (inactive) | 0.599 (inactive) | -1.2 | -0.622 (inactive) | -0.047 | -0.119 | -0.75 | -0.419 | -0.677 | 0.237 | 1.07 | -1.2 (inactive) | -1.72 | -1.19 | -1.81 | -1.67 | -2.42 | -0.2
C[C@H]1Cc2c(-c3ccccc3)nc3c(c2CO1)CN(CCOc1ccccc1)CC3 | 1.56 | -0.0387 (inactive) | -1.24 (inactive) | -0.142 (inactive) | 2.3 | 1.91 (inactive) | -0.161 | 0.472 | 1.12 | -0.0114 | 1.21 | -0.357 | -0.815 | -0.512 (inactive) | 1.19 | 1.28 | 0.65 | 1.29 | 0.94 | 0.127
